# Records with an inconclusive call do not appear. A call without a number means that no potency is given here. Calls of active or inactive are those of the source. The call rests on the fitted dose curve; in most records, active means well fitted inhibition curve with a large enough effect; inconclusive means small, poorly fitted or top-dose-only effect; inactive means flat fitted curve, though single readings scatter.
# What was measured:
# Assay in all cases: qHTS profiling for inhibitors of Plasmodium falciparum proliferation (AID 504749); further: nearly all actives have a fitted effect of over 60% in size
# Conditions in all cases: P. falciparum in erythrocytes, SYBR Green DNA, 72 h; series mostly up to 28.7 µM
# CP256 = system: CP256
# Outline: (§1)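 Quantitative HTS: compounds pinned into medium, infected erythrocytes added (0.3% parasitemia, 2.5% hematocrit), 72 h culture at 37 C under 5% CO2. Saponin/Triton lysis with SYBR Green I, overnight RT, then fluorescence read.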
# CP260 = system: CP260
# Outline: as §1
# CP262 = system: CP262
# Outline: as §1
# CP265 = system: CP265
# Outline: as §1
# CP266 = system: CP266
# Outline: as §1
# CP268 = system: CP268
# Outline: as §1
# CP269 = system: CP269
# Outline: as §1
# CP286 = system: CP286
# Outline: as §1
# CP291 = system: CP291
# Outline: as §1
# CP297 = system: CP297
# Outline: as §1
# CP305 = system: CP305
# Outline: as §1
# CP315 = system: CP315
# Outline: as §1
# CP325 = system: CP325
# Outline: as §1
# CP329 = system: CP329
# Outline: as §1
# CP335 = system: CP335
# Outline: as §1
# DFO2036 = system: DFO2036
# Outline: as §1
# DIV14 = system: DIV14
# Outline: as §1
# DIV17 = system: DIV17
# Outline: as §1
# DIV30 = system: DIV30
# Outline: as §1
# ECU = system: ECU
# Outline: as §1
# FAB9 = system: FAB9
# Outline: as §1
# GB4 = system: GB4
# Outline: as §1
# HB3 = system: HB3
# Outline: as §1
# ICS = system: ICS
# Outline: as §1
# JCK = system: JCK
# Outline: as §1
# N140 = system: N140
# Outline: as §1
# P93_24 = system: P93_24
# Outline: as §1
# P94_40 = system: P94_40
# Outline: as §1
# PAD = system: PAD
# Outline: as §1
# PC15 = system: PC15
# Outline: as §1
# PC49 = system: PC49
# Outline: as §1
# SC27B = system: SC27B
# Outline: as §1
# TAB109 = system: TAB109
# Outline: as §1
# TAB113 = system: TAB113
# Outline: as §1
# TAB165 = system: TAB165
# Outline: as §1
# W2 = system: W2
# Outline: as §1
# Potency means the concentration at half of the fitted maximal effect.
smiles,measurement,setting,value
CCC(C)n1ncn(-c2ccc(N3CCN(c4ccc(OCC5COC(Cn6cncn6)(c6ccc(Cl)cc6Cl)O5)cc4)CC3)cc2)c1=O (stereo unspecified),Potency,CP256,inactive
same,Potency,CP260,6.31 µM (active)
same,Potency,CP262,inactive
same,Potency,CP265,inactive
same,Potency,CP266,inactive
same,Potency,CP268,inactive
same,Potency,CP269,inactive
same,Potency,CP286,4.47 µM (active)
same,Potency,CP291,inactive
same,Potency,CP297,inactive
same,Potency,CP305,inactive
same,Potency,CP315,inactive
same,Potency,CP325,inactive
same,Potency,CP329,inactive
same,Potency,CP335,4.26 µM (active)
same,Potency,DFO2036,inactive
same,Potency,DIV14,inactive
same,Potency,DIV17,inactive
same,Potency,DIV30,inactive
same,Potency,ECU,inactive
same,Potency,FAB9,inactive
same,Potency,GB4,inactive
same,Potency,HB3,inactive
same,Potency,ICS,2.51 µM (active)
same,Potency,JCK,inactive
same,Potency,N140,inactive
same,Potency,P93_24,inactive
same,Potency,P94_40,inactive
same,Potency,PAD,inactive
same,Potency,PC15,inactive
same,Potency,PC49,inactive
same,Potency,SC27B,inactive
same,Potency,TAB109,inactive
same,Potency,TAB113,inactive
same,Potency,TAB165,inactive
same,Potency,W2,2.13 µM (active)
